# Assay results published in PubChem BioAssay (Tox21).
# Unmarked numbers belong to inactive results. Results filed as inconclusive are left out. A call without a number means that no potency is given here. Active and inactive are the calls of the source. Unless noted, the call rests on the fitted dose curve; in most records, active means well fitted curve in the direction sought with a large enough effect in the repeat runs; inconclusive means weak or mixed curves; inactive means no such curve, though single readings can be large; an effect the other way counts as inactive or inconclusive.
# What was measured:
# [1] = qHTS assay for small molecules that induce genotoxicity in human embryonic kidney cells expressing luciferase-tagged ATAD5 (AID 651632); further: nearly all actives have a fitted effect of over 15% in size
# In short: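 Cells were seeded at 2,000 per well, dosed with compound, and incubated 16 hr at 37C in 5% CO2. Luciferase activity was then quantified after a 30 min room-temperature incubation with Amplite.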
# [2] = qHTS assay for small molecule agonists of the p53 signaling pathway - cell viability (AID 651633; calls by dose curve;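 further: p53RE-bla HCT reporter cells with a stable beta-lactamase p53 reporter; series mostly up to about 83 µM; nearly all actives have a fitted effect of over 30% in size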)
# In short: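 p53RE-bla cells, seeded at 4,000 per well and rested 5 h at 37 C/5% CO2, received compounds in DMSO for 16 h at 37 C. CellTiter-Glo was then added, and luminescence was read after 30 min at room temperature to gauge cytotoxicity.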
# [3] = qHTS assay for small molecule disruptors of the mitochondrial membrane potential - cell viability (AID 720634; calls by dose curve; further: nearly all actives have a fitted effect of over 20% in size; further: potency means the concentration at half of the fitted maximal effect)
# In short: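 Cytotoxicity was measured by ATP quantitation in HepG2 wells that had first been treated with compound for 1 hr and stained with m-MPI dye; CellTiter-Glo incubation was 30 min at room temperature.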
# [4] = qHTS assay to test for compound auto fluorescence at 535 nm (green) in HepG2 cells (AID 720675)
# [5] = qHTS assay to test for compound auto fluorescence at 460 nm (blue) in HEK293 cells (AID 720678)
# In short: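 Blue-channel (Ex/Em 405/460 nm) intensity measured in HEK293 cultures after overnight compound exposure at 37C; signal expressed relative to triamterene. Cells plated 2,000 per well in 10% dialyzed FBS medium and allowed 4-5 hr to attach.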
# [6] = qHTS assay to test for compound auto fluorescence at 590 nm (red) in HEK293 cells (AID 720679)
# In short: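 Red-channel autofluorescence (Ex/Em 540/590 nm; Rose Bengal sodium reference) was measured after overnight 37C, 5% CO2 exposure of attached HEK293 cells, 2,000 per well in medium with 10% dialyzed FBS.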
# [7] = qHTS assay to test for compound auto fluorescence at 535 nm (green) in HEK293 cells (AID 720680)
# [8] = qHTS assay to test for compound auto fluorescence at 460 nm (blue) in HEK293 cell free culture (AID 720681)
# In short: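 Test compounds were pinned into cell-free culture medium (DMEM with 10% FBS) and fluorescence was read directly at Ex/Em 405/460 nm. Signals were expressed as fluorescence equivalents of triamterene, with DMSO vehicle as control.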
# [9] = qHTS assay to test for compound auto fluorescence at 535 nm (green) in HEK293 cell free culture (AID 720682)
# In short: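 Green-channel intensity (Ex/Em 485/535 nm) was recorded from compound-treated wells containing only DMEM with 10% FBS. Fluorescein provided the equivalency standard.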
# [10] = qHTS assay to test for compound auto fluorescence at 590 nm (red) in HEK293 cell free culture (AID 720683)
# In short: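 Tox21 10K library compounds were pinned into cell-free DMEM with 10% FBS and fluorescence was read at excitation 540 nm. Activity is expressed as Rose Bengal sodium equivalency.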
# [11] = qHTS assay to test for compound auto fluorescence at 590 nm (red) in HepG2 cell free culture (AID 720684)
# In short: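 Ex 540 / Em 590 nm read of compound in cell-free MEM (10% FBS). Rose Bengal sodium reference.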
# [12] = qHTS assay to test for compound auto fluorescence at 460 nm (blue) in HepG2 cell free culture (AID 720685)
# In short: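 Cell-free plates of MEM plus 10% FBS received 23 nL compound or DMSO vehicle; blue-channel (405/460 nm) intensity scored against triamterene as reference fluorophore.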
# [13] = qHTS assay to test for compound auto fluorescence at 535 nm (green) in HepG2 cell free culture (AID 720686)
# [14] = molecular target: Glucocorticoid receptor (Homo sapiens) (UniProt P04150); assay: qHTS assay to identify small molecule agonists of the glucocorticoid receptor (GR) signaling pathway (AID 720691; active means well fitted activation curve with a large enough effect in the signal ratio in the repeat runs, not every such curve was filed as active; the % refers to the signal ratio)
# Glucocorticoid receptor (Homo sapiens), sequence (P04150 whole entry, looked up): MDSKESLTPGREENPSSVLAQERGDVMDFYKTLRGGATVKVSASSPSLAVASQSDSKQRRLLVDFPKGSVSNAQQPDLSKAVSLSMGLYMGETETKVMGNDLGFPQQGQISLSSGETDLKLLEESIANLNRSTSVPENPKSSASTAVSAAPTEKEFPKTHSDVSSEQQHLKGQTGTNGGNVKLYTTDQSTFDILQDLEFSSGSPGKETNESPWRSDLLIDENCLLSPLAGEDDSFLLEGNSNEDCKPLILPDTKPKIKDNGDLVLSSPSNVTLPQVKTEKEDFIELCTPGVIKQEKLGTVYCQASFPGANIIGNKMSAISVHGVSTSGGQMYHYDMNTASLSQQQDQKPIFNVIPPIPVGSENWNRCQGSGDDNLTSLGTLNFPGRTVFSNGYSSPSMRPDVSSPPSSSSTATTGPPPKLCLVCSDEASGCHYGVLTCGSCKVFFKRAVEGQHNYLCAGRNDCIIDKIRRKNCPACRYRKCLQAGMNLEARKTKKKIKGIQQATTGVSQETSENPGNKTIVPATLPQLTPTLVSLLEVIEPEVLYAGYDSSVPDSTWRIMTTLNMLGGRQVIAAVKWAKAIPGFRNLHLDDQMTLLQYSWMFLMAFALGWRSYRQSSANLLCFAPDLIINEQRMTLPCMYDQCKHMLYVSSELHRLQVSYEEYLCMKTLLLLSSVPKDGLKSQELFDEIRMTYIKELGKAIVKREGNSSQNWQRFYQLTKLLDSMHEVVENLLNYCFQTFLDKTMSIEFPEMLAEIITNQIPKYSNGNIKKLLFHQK
# In short: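 Steps: seed GR-bla HeLa cells, incubate 4 h at 37 C/5% CO2; pin-transfer DMSO-dissolved compounds; incubate 18 h at 37 C; add LiveBLAzer B/G FRET substrate; after 2 h at room temperature, measure fluorescence.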
# [15] = molecular target: Glucocorticoid receptor (Homo sapiens) (UniProt P04150); assay: qHTS assay to identify small molecule antagonists of the glucocorticoid receptor (GR) signaling pathway (AID 720692; active means well fitted inhibition curve with a large enough effect in the signal ratio in the repeat runs, not every such curve was filed as active; the % refers to the signal ratio)
# In short: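 Antagonism was scored as loss of dexamethasone-driven (5 nM final) reporter signal in HeLa cells bearing a glucocorticoid response element–beta-lactamase construct, after 18 h compound exposure at 37 C and 2 h FRET substrate loading.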
# [16] = qHTS assay for small molecule disruptors of the mitochondrial membrane potential (AID 720635)
# In short: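 HepG2 cells (2,000/well) attached overnight at 37C, then took compound for 1 hr at 37C, 5% CO2. Mito-MPS dye was added for 30 min; fluorescence was read at 490/535 nm (monomers) and 540/590 nm (aggregates).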
# [17] = qHTS assay to test for compound auto fluorescence at 590 nm (red) in HepG2 cells (AID 720674)
# In short: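 Compound auto-fluorescence is scored relative to Rose Bengal sodium, measured at 540/590 nm in live HepG2 cultures after 1 hr compound contact (37 C, 5% CO2).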
# [18] = qHTS assay to test for compound auto fluorescence at 460 nm (blue) in HepG2 cells (AID 720687)
# In short: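 Cells (2,000/well in MEM with 10% FBS) attached overnight at 37 C, then were exposed to compound or DMSO for 1 hr at 37 C, 5% CO2. Fluorescence read at Ex/Em 405/460 nm, expressed as triamterene-equivalent signal.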
# [19] = qHTS assay for small molecules that induce genotoxicity in human embryonic kidney cells expressing luciferase-tagged ATAD5 - cell viability (AID 651634; calls by dose curve; further: nearly all actives have a fitted effect of over 25% in size)
# In short: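 Cells (HEK293T, luciferase-tagged ATAD5) are seeded at 2,000 per well, dosed with compound or DMSO vehicle, and incubated 15.5 hr at 37C and 5% CO2. CellTiter-Fluor is added for 30 min before fluorescence is measured.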
Compound,Potency [1],Potency [2],Potency [3],outcome [4],Potency [5],outcome [6],outcome [7],Potency [8],outcome [9],outcome [10],outcome [11],Potency [12],outcome [13],Potency [14],Potency [15],Potency [16],outcome [17],Potency [18],Potency [19]
CC(C=O)Cc1ccc(C(C)C)cc1 (stereo unspecified),inactive,inactive,inactive,inactive,inactive,inactive,inactive,inactive,inactive,inactive,inactive,inactive,inactive,inactive,inactive,–,–,–,–
Cc1cc(C)c(NC(=O)CN(CC(=O)O)CC(=O)O)c(C)c1Br,inactive,inactive,inactive,inactive,inactive,inactive,inactive,inactive,inactive,inactive,inactive,inactive,inactive,inactive,–,inactive,–,–,–
OC[C@H]1O[C@@H]2O[C@H]3[C@H](O)[C@@H](O)[C@@H](O[C@H]4[C@H](O)[C@@H](O)[C@@H](O[C@H]5[C@H](O)[C@@H](O)[C@@H](O[C@H]6[C@H](O)[C@@H](O)[C@@H](O[C@H]7[C@H](O)[C@@H](O)[C@@H](O[C@H]8[C@H](O)[C@@H](O)[C@@H](O[C@H]9[C@H](O)[C@@H](O)[C@@H](O[C@H]1[C@H](O)[C@H]2O)O[C@@H]9CO)O[C@@H]8CO)O[C@@H]7CO)O[C@@H]6CO)O[C@@H]5CO)O[C@@H]4CO)O[C@@H]3CO,inactive,inactive,inactive,inactive,inactive,inactive,inactive,inactive,inactive,inactive,inactive,inactive,inactive,inactive,inactive,–,inactive,inactive,–
CCOC(=O)Cn1c(=O)sc2cccc(Cl)c21,inactive,inactive,inactive,inactive,inactive,inactive,inactive,inactive,inactive,inactive,inactive,inactive,inactive,inactive,–,–,–,inactive,inactive
CN(C)CCOC(c1ccc(Cl)cc1)c1ccccn1 (stereo unspecified),inactive,inactive,5.31 µM (active),inactive,inactive,inactive,inactive,inactive,inactive,inactive,inactive,inactive,inactive,inactive,inactive,–,inactive,inactive,inactive
Nc1ccn(C2CO[C@H](CO)O2)c(=O)n1 (stereo partly specified),inactive,inactive,inactive,inactive,inactive,inactive,–,inactive,inactive,inactive,inactive,inactive,inactive,–,–,–,–,inactive,inactive
CC/C=C\C#N,inactive,inactive,inactive,inactive,inactive,inactive,inactive,inactive,inactive,inactive,inactive,inactive,inactive,inactive,inactive,–,inactive,inactive,inactive
O=C(O)c1cccc(C(=O)O)n1,inactive,inactive,inactive,inactive,inactive,inactive,inactive,inactive,inactive,inactive,inactive,inactive,inactive,inactive,inactive,inactive,inactive,inactive,–
